Source: PubChem BioAssay (Tox21)
Records with an inconclusive call do not appear. Entries that show only a call come without a potency. Activity calls are given as the source filed them. Calls follow the shape of the dose curve; as a rule, active = well fitted cell-killing curve with a large enough effect in the repeat runs; inconclusive = weak or mixed curves, or effect the other way; inactive = flat fitted curve, though single readings scatter.

assay: qHTS assay to identify small molecule agonists of the TGF-beta/Smad signaling pathway - cell viability counter screen (AID 1346829); conditions: SBE-bla HEK293T viability, CellTiter-Glo luminescence, 5 h; series mostly up to 76.8 µM; also: top concentration of the series differs between compounds; nearly all actives have a fitted effect of over 45% in size
Summary of the method: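 HEK 293T SBE-bla line, 5 hr compound exposure at 37 C, multiplexed CellTiter-Glo viability read by luminescence.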

SMILES	Potency
O=C1CCCCCCCCCCC1	inactive
CN1Cc2c(N)cccc2C(c2ccccc2)C1 (stereo not drawn)	inactive
COCN(COC)c1nc(N(COC)COC)nc(N(COC)COC)n1	inactive
CC/C(C)=N/O	inactive
CC(=O)OCCC(C)C	inactive
C=C1C[C@]23C[C@@]1(O)CC[C@H]2[C@@]12C=C[C@H](O)[C@@](C)(C(=O)O1)[C@H]2[C@@H]3C(=O)O	inactive
COc1ccc2cc3[n+](cc2c1OC)CCc1cc2c(cc1-3)OCO2	inactive
CC1=CC(=O)CC(C)(C)C1	inactive
CC(O)CNCC(C)O (stereo not drawn)	inactive
CCCCCCC(=O)O	inactive
Cc1ccncc1	inactive
CN1CCCC1=O	inactive
O=C1O[C@H]([C@H](O)CO)C(O)=C1O	inactive
CC/C=C(\C(=O)N[C@@H]1C(=O)N2C(C(=O)OCOC(=O)C(C)(C)C)=C(COC(N)=O)CS[C@H]12)c1csc(N)n1	inactive
CCOC(=O)CC(=O)OCC	inactive
COc1cc(NC(=O)CC(C)=O)c(OC)cc1Cl	inactive
O=[N+]([O-])c1cc(C(F)(F)F)ccc1Cl	inactive
NCCNCCNCCN	inactive
CCCCC(CC)COC(=O)c1ccc(C(=O)OCC(CC)CCCC)cc1 (stereo not drawn)	inactive

SMILES	Potency
CC1(C)[C@@H](O[C@H]2O[C@H](C(=O)O)[C@@H](O)[C@H](O)[C@H]2O[C@@H]2O[C@H](C(=O)O)[C@@H](O)[C@H](O)[C@H]2O)CC[C@]2(C)[C@H]3C(=O)C=C4[C@@H]5C[C@@](C)(C(=O)O)CC[C@]5(C)CC[C@@]4(C)[C@]3(C)CC[C@@H]12	inactive
C=C(CC(=O)O)C(=O)O	inactive
NC(N)=S	inactive
Brc1ccc(Oc2ccc(Br)cc2)cc1	inactive
OCCOCCOCCOCCOCCO	inactive
C=CC(C)(C)C	inactive
Cc1ccc(C)c(S(=O)(=O)O)c1	inactive
CC(=O)Nc1ccc(CC(=O)O)cc1	inactive
NC1CCCCC1N (stereo not drawn)	inactive
Cc1nnc(NS(=O)(=O)c2ccc(N)cc2)s1	inactive
CCCCCCCCCCCCCC(=O)O	inactive
Clc1cccc(Cl)c1NC1=NCCN1	inactive
O=Cc1ccc(CO)o1	inactive
CC(C)(CO)CO	inactive
O=c1n(CCCN2CCN(c3cccc(Cl)c3)CC2)nc2ccccn12	inactive
COc1ccccc1[N+](=O)[O-]	inactive
CCCCC(=O)O	inactive
N#CCC(=O)O	inactive
Cc1ncc(CO)c(CO)c1O	inactive
